Source: PubChem
12-LOX inh: Primary qHTS assay for inhibitors of human arachidonate 12S-lipoxygenase (ALOX12): Round 2; Polyunsaturated fatty acid lipoxygenase ALOX12 (Homo sapiens), P18054; purified 12hLO, xylenol orange hydroperoxide absorbance; Potency, µM (titrated, usually from 108 µM), for the others: top-dose activity change, negative = inhibition, most hits filed as inhibitors; 580,000 compounds, 1.1% hits; further: on the % scale 0 is the no-effect control and ±100 the full control effect
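Hydroperoxide product was detected by ferrous iron/xylenol orange as the 573 to 405 nm absorbance ratio. Arachidonic acid at 40 uM (final) was turned over for 30 min at room temperature by 150 nM human 12hLO, pH 7.0 Hepes buffer, after 15 min compound preincubation.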
BAZ2B block: qHTS Assay for Inhibitors of BAZ2B. Potency, µM (doses to about 114 µM), for the others: at the highest dose activity change, negative = inhibition, actives largely listed as inhibitors. 360,000 compounds, 4.4% hits. AlphaScreen BAZ2B-H3K14Ac peptide displacement; further: on the % scale 0 is the no-effect control and ±100 the full control effect; nearly all actives have a fitted effect of over 60% in size
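Protein-peptide AlphaScreen: BAZ2B 50 nM, b-H3K14Ac 50 nM, 1x PBS pH 7.4 + 0.01% Tween-20. Preincubation 30 min RT; cpd 30 min RT (top 110 uM); beads 20 min RT, light-protected.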
JMJD2A Tudor: qHTS Assay for Inhibitors of JMJD2A-Tudor Domain; AlphaScreen JMJD2A-Tudor / H3K4me3 peptide binding; Potency, µM (series often up to 114 µM), for the others: top-dose activity change, negative = inhibition, usual class: inhibitors; 390,000 compounds, 4.4% hits; AID 504339, 2011; further: on the % scale 0 is the no-effect control and ±100 the full control effect; nearly all actives have a fitted effect of over 50% in size
Sfp inh: qHTS Assay for Inhibitors of Bacillus subtilis Sfp phosphopantetheinyl transferase (PPTase) | 4'-phosphopantetheinyl transferase ffp (Bacillus subtilis), Q9F4F7 | 310,000 compounds, 3.5% hits | Potency, µM, for the others: largest response in the series, negative = inhibition, hits mostly inhibitors | Biochemical Sfp PPTase activity, qHTS | AID 1490, 2009;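 further: the enzyme is Sfp with the accession as filed and its product quenches rhodamine fluorescence; 0% = enzyme reaction without inhibitor and -100% = no enzyme wells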
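Buffer: 50 mM Hepes-Na pH 7.6, 10 mM MgCl2, 0.01% Nonidet P-40, 0.01% BSA. Enzyme 15 nM, pre-exposed to compound 15 min; substrates then added and fluorescence change tracked over 30 min.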
HP1b chromo inh: HTS for Inhibitors of HP1-beta Chromodomain Interactions with Methylated Histone Tails; Chromobox protein homolog 1 (Homo sapiens), P83916; AlphaScreen HP1-beta / biotin-H3K9me3 peptide binding; Potency, µM (titrated, usually from 114 µM), without a hit: at the highest dose activity change, negative = inhibition, actives largely listed as inhibitors; 390,000 compounds, 0.56% hits; AID 540317, 2011; further: nearly all actives have a fitted effect of over 70% in size
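Compound inhibition of the preformed complex between 50 nM HP1-beta and 50 nM biotinylated H3K9me3 peptide was read by AlphaScreen. Buffer was PBS pH 7.4 with 0.01% Tween-20. Incubations ran 30 min at room temperature, with 10 ug/mL donor/acceptor beads.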
G9a inh: qHTS Assay for Inhibitors of Histone Lysine Methyltransferase G9a | Histone-lysine N-methyltransferase EHMT2 (Homo sapiens), Q96KQ7 | G9a H3K9 monomethylation, AlphaScreen, 2 h | Potency, µM (titrated, usually from 102 µM), for inactives: at the top dose activity, negative = inhibition, hits mostly inhibitors | 350,000 compounds, 8.8% hits; further: on the % scale 0 is the no-effect control and ±100 the full control effect; nearly all actives have a fitted effect of over 75% in size
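Quantitative HTS format: methyltransferase activity on a biotin-tagged H3K9 peptide is measured by AlphaScreen, using a rabbit anti-monomethyl-H3K9 antibody with streptavidin donor and anti-IgG acceptor beads. Final levels are 20 nM enzyme, 500 nM peptide, 20 uM SAM; 2 h RT.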
Active calls of the source: *; ? = inconclusive; . = no result shown; ! = not active in a repeat; [ ] = remark or other dose. Only some compounds are listed: those with a hit (about 8.7% of all), similar ones and a draw of the others. The call rests on the fitted dose curve; in most records, active means well fitted curve in the direction sought with a large enough effect; inconclusive means small, poorly fitted or top-dose-only effect, or another doubt; inactive means no such curve, though single readings can be large; an effect the other way counts as inactive or inconclusive. Potency means the concentration at half of the fitted maximal effect.

SMILES | 12-LOX inh | BAZ2B block | JMJD2A Tudor | Sfp inh | HP1b chromo inh | G9a inh
CC(C)(O)c1cc(=O)sc2nc3ccccc3n12 | -9% | -4% | -4% | 10% | 35% | -7%[59 µM]
COc1cc(-c2nnc(-c3cccc4ccccc34)o2)cc(OC)c1OC | -11% | . | . | . | . | .
Cc1cccn2c(=O)c3cc(C(=O)NCc4ccco4)c(=N)n(CCc4ccccc4)c3nc12 | -13% | -9% | ? | 89µM* | 36% | -13%[59 µM]
CC(=O)c1cccc(OCc2ccc(C(N)=O)cc2)c1 | 14% | . | . | . | . | .
COc1ccc(NC(=O)C2(C)CN(C)Cc3ccc(NCc4ccccc4)nc32)cn1 (stereo unspecified) | 83%[176 µM] | . | . | . | . | .
Cc1noc(C)c1Cc1ccc(C(=O)NC2CCc3n[nH]c(=O)n3CC2)o1 (stereo unspecified) | 4% | . | . | . | . | .
N#CCOc1ccc2oc(-c3ccco3)cc(=O)c2c1 | . | 1% | . | 13% | . | -42%
COc1ccc(C)cc1S(=O)(=O)Nc1cccc(-c2ccc(N3CCCCCC3)nn2)c1 | 8% | -13% | 16µM* | 6% | 4% | 10%[0.501 µM]
Cc1[nH]c2ccc(F)cc2c1CC(=O)N(C)C1CCCC1 | 5% | . | . | . | . | .
COc1cc(/C=N/N(C)C)cc(Br)c1O | -6% | -32% | -27% | -10% | 13% | 14µM*
CCCn1c(C)cnc1CCNC(=O)CCC1CCCC1 | 91% | . | . | . | . | .
O=C(Nc1ccccc1I)c1cc[n+]([O-])cc1 | -2% | . | . | . | . | .
Nc1n[nH]c(N)c1N=Nc1ccc(Cl)cc1 | -22% | 45µM* | 35µM* | 9% | -33% | -15%[59 µM]
CC(C)CN1C(=O)CCc2cc(NC(=O)C3CCC3)ccc21 | -11% | . | . | . | . | .
Oc1ccc(C(=S)N2CCCC2)cc1 | ? | -3% | -6% | 20µM* | -19% | .
COc1ccc(OC)c(/C=N/c2oc(-c3ccco3)c(-c3ccco3)c2C#N)c1 | ? | 19% | 50µM* | 25µM* | ? | 32µM*
O=S(=O)(Nc1nc2ccccc2nc1Cl)c1ccc(Br)cc1 | 10% | . | -16% | 71µM* | 59% | ?
COc1ccc2oc(C(=O)CCC(=O)O)c(N)c2c1 | -3% | -9% | -5% | -7% | 70% | 50µM*
Cc1ccoc1C(=O)N1C[C@@H](CO)[C@H](c2nc(C3CC3)no2)C1 | 9% | . | . | . | . | .
O=C(c1ccc(OC2CCN(Cc3ccccc3C(F)(F)F)CC2)cc1)N1CCCCC1 | ? | -14% | -18% | -9% | 8% | ?
CCOc1cc(C#N)c(NC(=O)c2ccc(C(C)(C)C)cc2)cc1OCC | -21% | . | . | . | . | .
Cc1ccc2c(c1)c(C)c(C)n2CC(O)Cn1nc(C)cc1C (stereo unspecified) | -11% | -51% | ? | 17% | -24% | 45µM*
COC(=O)c1sc(NC(=O)COc2ccc(C)cc2C)nc1C | -6% | . | . | . | . | .
COc1cccc(N=Nc2ccc3cccnc3c2O)c1 | ? | 13µM* | 14µM* | 15% | ? | 7.1µM*
CCC1CN(C(=O)c2ccc(NCc3cnn(CC)c3)nc2)CCN1C(C)C (stereo unspecified) | 54% | . | . | . | . | .
SMILES | 12-LOX inh | BAZ2B block | JMJD2A Tudor | Sfp inh | HP1b chromo inh | G9a inh
CC1CCCCC1NC(=S)NC1CC(C)(C)NC(C)(C)C1 (stereo unspecified) | -6% | . | . | . | . | .
CCc1cccc(NC(=O)Cn2c3[n+](c4ccc(C(F)(F)F)cc42)CCCCC3)c1 | ? | -6% | -16% | -41% | -10% | 5.6µM*
COc1ccccc1N(C)S(=O)(=O)c1ccc(C(=O)NCC(C)C)cc1 | -2% | -22% | -13% | 7% | 37% | 3%[12.7 µM]
Cc1cccc(N2CCN(C(=O)c3ccc4c(c3)c(C)c(C)n4C)CC2C)c1 (stereo unspecified) | -11% | 22µM* | 28µM* | -17% | 40µM* | 45µM*
C=CCc1ccc(OCCCCN2CCC(C)CC2)c(OC)c1 | -18% | ? | 2.8µM* | -16% | -24% | ?
COc1cc(CN2CCNC(=O)C2CC(=O)NCCCC2CCCC2)cc(OC)c1 (stereo unspecified) | -10% | -22% | -26% | 4% | 21% | 71µM*
CN(C)/N=C/c1ccc(/C=N/NC(N)=S)o1 | -6% | . | -21% | 45µM* | 17% | ?
COc1ccc(OCCCn2ccnc2)cc1 | . | 22µM* | 0.89µM* | ? | 16µM* | -50%[2.33 µM]
COCCn1c(C)cc(C(=O)CSc2n[nH]c(N)n2)c1C | -16% | -31% | -16% | 25µM* | 10% | ?
Cc1cccc(OC(C)C(=O)Nc2ccc(N3CCCCC3)cc2)c1 (stereo unspecified) | -11% | ? | ? | . | -22% | 22µM*
N#Cc1cccc(NC(=O)CNc2cccc(S(=O)(=O)N3CCCC3)c2)c1 | -12% | 3% | -22% | . | 62% | -33%
CCN1C(=NCCN2CCOCC2)N[C@@H](c2ccccc2)C(C(=O)OC)=C1C | -26% | ? | ? | -4% | -17% | 50µM*!
Cc1cccc(C)c1Nc1nnc(SCc2nc3ccccc3s2)s1 | 3% | -1% | -29% | ? | 20% | 8.9µM*
COC(=O)c1cccc(COC(=O)c2ccc(CNC(C)=O)cc2)c1 | 12% | . | . | . | . | .
Cc1cnc(NC(=O)C2COc3ccccc3O2)s1 (stereo unspecified) | ? | ? | ? | 5% | -2% | 35µM*
CNC(=O)[C@@H]1C[C@H](Oc2cccnc2)CN1C(=O)CCCc1ccccc1 | 15% | . | . | . | . | .
Cn1nnnc1C1CCCN(C(=O)CCc2ccccc2)C1 (stereo unspecified) | 40% | . | . | . | . | .
CCn1c(NCC(O)c2ccccc2)nc2c1c(=O)n(C)c(=O)n2C (stereo unspecified) | 58% | . | . | . | . | .
Cn1cc([N+](=O)[O-])c(C(=O)NNC(=O)c2ccc([N+](=O)[O-])cc2)n1 | -1% | -11% | ? | 16% | ? | 45µM*
O=C(NC1CCCCCC1)C(=O)N1CCN(C(=O)c2cc3ccccc3[nH]2)CC1 | 7% | . | . | . | . | .
CC(C)CNc1ccc2nnc(-c3ccc(F)cn3)n2n1 | 9%[176 µM] | . | . | . | . | .
